# Several values for one entry are separate records, joined by “and”; a condition that tells them apart may be missing. Equal entries are not always repeated. A number with no mark means an inactive call. Inconclusive results are not listed. Entries that show only a call come without a potency. Activity calls are given as the source filed them. Unless noted, the call rests on the fitted dose curve; in most records, active means well fitted curve in the direction sought with a large enough effect; inconclusive means small, poorly fitted or top-dose-only effect, or another doubt; inactive means no such curve, though single readings can be large; an effect the other way counts as inactive or inconclusive.
# Tests used:
# C33A = assay: Primary qHTS to identify gynecologic anti-cancer compounds using libraries of approved drugs and bioactive compounds (AID 1345084); conditions: Gynecologic cancer cell panel viability, ATPlite luminescence, 48 h; series mostly up to 57.5 µM; further: nearly all actives have a fitted effect of over 55% in size
# Procedure, shortened: (§1)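 ATP-based viability (ATPlite), 1,000 cells/well, 16 h pre-incubation, 48 h compound at 37 C, 5% CO2, 15 min RT before read.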
# CAOV3 = assay: as above; conditions: Gynecologic cancer cell panel viability, ATPlite luminescence, 48 h; series mostly up to 57.5 µM
# Procedure, shortened: as §1
# CASKI = assay: as above; conditions: Gynecologic cancer cell panel viability, ATPlite luminescence, 48 h; series mostly up to 57.5 µM
# Procedure, shortened: as §1
# Es-2 = assay: as above; conditions: Gynecologic cancer cell panel viability, ATPlite luminescence, 48 h; series mostly up to 57.5 µM
# Procedure, shortened: as §1
# HeLa = assay: as above; conditions: Gynecologic cancer cell panel viability, ATPlite luminescence, 48 h; series mostly up to 57.5 µM
# Procedure, shortened: as §1
# Hek293T = assay: as above; conditions: Gynecologic cancer cell panel viability, ATPlite luminescence, 48 h, control line for the selectivity index; series mostly up to 57.5 µM
# Procedure, shortened: as §1
# JEG-3 = assay: as above; conditions: Gynecologic cancer cell panel viability, ATPlite luminescence, 48 h; series mostly up to 57.5 µM
# Procedure, shortened: as §1
# OV90 = assay: as above; conditions: Gynecologic cancer cell panel viability, ATPlite luminescence, 48 h; series mostly up to 57.5 µM
# Procedure, shortened: as §1
# PA-1 = assay: as above; conditions: Gynecologic cancer cell panel viability, ATPlite luminescence, 48 h; series mostly up to 57.5 µM
# Procedure, shortened: as §1
# SKOV3 = assay: as above; conditions: Gynecologic cancer cell panel viability, ATPlite luminescence, 48 h; series mostly up to 57.5 µM
# Procedure, shortened: as §1
# Tov-21-G = assay: as above; conditions: Gynecologic cancer cell panel viability, ATPlite luminescence, 48 h; series mostly up to 57.5 µM
# Procedure, shortened: as §1
# Tov112D = assay: as above; conditions: Gynecologic cancer cell panel viability, ATPlite luminescence, 48 h; series mostly up to 57.5 µM
# Procedure, shortened: as §1
# [1] = Drug repurposing screens with cells derived from glioblastoma tumor samples (AID 1345199); conditions: GBM patient neurospheres viability, ATP luminescence, 48 h; further: nearly all actives have a fitted effect of over 40% in size; further: potency means the concentration at half of the fitted maximal effect
# Procedure, shortened: (§2)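 Four patient lines of CD133+ GBM neurospheres were screened at several concentrations; hits were retested in those lines plus three slower-growing GBM lines, using 48-hour treatment and ATP-based viability.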
# astro = assay: as above; conditions: viability, ATP luminescence, 48 h; series mostly up to 45.9 µM
# Procedure, shortened: as §2
# [2] = target: Nuclear receptor subfamily 1 group I member 2 (Rattus norvegicus) (UniProt Q9R1A7); assay: qHTS assay for small molecule activators of the rat pregnane X receptor (rPXR) signaling pathway (AID 651751; call rule not given here); conditions: rPXR reporter cells, luciferase (One-Glo), 24 h
# Nuclear receptor subfamily 1 group I member 2 (Rattus norvegicus), sequence (Q9R1A7 whole entry, looked up): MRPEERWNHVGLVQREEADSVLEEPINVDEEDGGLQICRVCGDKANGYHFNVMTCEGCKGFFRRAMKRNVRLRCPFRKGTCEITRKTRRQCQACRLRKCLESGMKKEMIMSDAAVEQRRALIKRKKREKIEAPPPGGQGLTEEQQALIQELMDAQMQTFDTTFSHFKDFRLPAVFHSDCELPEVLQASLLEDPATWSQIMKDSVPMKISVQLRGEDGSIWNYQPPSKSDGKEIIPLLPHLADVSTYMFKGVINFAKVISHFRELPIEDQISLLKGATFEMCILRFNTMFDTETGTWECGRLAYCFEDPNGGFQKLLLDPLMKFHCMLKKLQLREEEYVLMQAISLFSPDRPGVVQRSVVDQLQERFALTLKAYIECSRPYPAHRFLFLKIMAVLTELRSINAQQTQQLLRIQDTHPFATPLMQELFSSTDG
# [3] = qHTS assay for small molecule activators of the human pregnane X receptor (PXR) signaling pathway (AID 720659; call rule not given here)
# [4] = at 20 µM (top of the series), tumour line C
# [5] = at 21.2 µM (top of the series), tumour line B
# [6] = at 21.2 µM (top of the series), tumour line D
# [7] = at 45.9 µM (top of the series), tumour line B
# [8] = at 45.9 µM (top of the series), tumour line D
# [9] = at 46.1 µM (top of the series), tumour line C
# [10] = at 46 µM (top of the series), tumour line A
smiles,measurement,setting,value
CC(C)(C)NCC(O)COc1cccc2c1CCC(=O)N2 (stereo not given),outcome,C33A,inactive
same,outcome,CAOV3,inactive
same,outcome,CASKI,inactive
same,outcome,Es-2,inactive
same,outcome,HeLa,inactive
same,outcome,Hek293T,inactive
same,outcome,JEG-3,inactive
same,Potency,OV90,inactive
same,outcome,PA-1,inactive
same,outcome,SKOV3,inactive
same,outcome,Tov-21-G,inactive
same,outcome,Tov112D,inactive
same,"activity, negative = cell killing",[1]; [4],-4.91%
same,"activity, negative = cell killing",[1]; [5],-10.6%
same,"activity, negative = cell killing",[1]; [6],12.4%
same,outcome,astro,inactive
Cc1ccsc1C(=CCCN1CCC[C@@H](C(=O)O)C1)c1sccc1C,outcome,C33A,inactive
same,outcome,CAOV3,inactive
same,outcome,CASKI,inactive
same,outcome,Es-2,inactive
same,outcome,HeLa,inactive
same,outcome,Hek293T,inactive
same,outcome,JEG-3,inactive
same,Potency,OV90,inactive
same,outcome,PA-1,inactive
same,outcome,SKOV3,inactive
same,outcome,Tov-21-G,inactive
same,outcome,Tov112D,inactive
same,"activity, negative = cell killing",[1]; [7],-2.91%
same,"activity, negative = cell killing",[1]; [8],-7.39%
same,"activity, negative = cell killing",[1]; [9],2.1%
same,outcome,astro,inactive
C[C@@H](N)C(=O)O,outcome,C33A,inactive
same,outcome,CAOV3,inactive
same,outcome,CASKI,inactive
same,outcome,Es-2,inactive
same,outcome,HeLa,inactive
same,outcome,Hek293T,inactive
same,outcome,JEG-3,inactive
same,Potency,OV90,inactive
same,outcome,PA-1,inactive
same,outcome,SKOV3,inactive
same,outcome,Tov-21-G,inactive
same,outcome,Tov112D,inactive
same,"activity, negative = cell killing",[1]; [7],-7.83%
same,"activity, negative = cell killing",[1]; [8],-21.5%
same,"activity, negative = cell killing",[1]; [9],15%
same,outcome,astro,inactive
Cc1c(C(=O)NCCO)[n+](=O)c2ccccc2n1[O-],outcome,C33A,inactive
same,outcome,CAOV3,inactive
same,outcome,CASKI,inactive
same,outcome,Es-2,inactive
same,outcome,HeLa,inactive
same,outcome,Hek293T,inactive
same,outcome,JEG-3,inactive
same,Potency,OV90,inactive
same,outcome,PA-1,inactive
same,outcome,SKOV3,inactive
same,outcome,Tov-21-G,inactive
same,outcome,Tov112D,inactive
same,"activity, negative = cell killing",[1]; [7],-6.85%
same,"activity, negative = cell killing",[1]; [8],-27.6%
same,"activity, negative = cell killing",[1]; [10],-29.3%
same,"activity, negative = cell killing",[1]; [9],-6.62%
same,outcome,astro,inactive
same,max response,[2],1.89%
same,outcome,[3],inactive
C=CCNC(N)=S,outcome,C33A,inactive
same,outcome,CAOV3,inactive
same,outcome,CASKI,inactive
same,outcome,Es-2,inactive
same,outcome,HeLa,inactive
same,outcome,Hek293T,inactive
same,outcome,JEG-3,inactive
same,Potency,OV90,inactive
same,outcome,PA-1,inactive
same,outcome,SKOV3,inactive
same,outcome,Tov-21-G,inactive
same,outcome,Tov112D,inactive
same,"activity, negative = cell killing",[1]; [7],-3.35%
same,"activity, negative = cell killing",[1]; [8],-8.91%
same,"activity, negative = cell killing",[1]; [10],-13.7%
same,"activity, negative = cell killing",[1]; [9],-3.97%
same,outcome,astro,inactive
same,max response,[2],-5.15%
same,outcome,[3],inactive
Cc1cccc(Nc2ccccc2C(=O)O)c1C,outcome,C33A,inactive
same,outcome,CAOV3,inactive
same,outcome,CASKI,inactive
same,outcome,Es-2,inactive
same,outcome,HeLa,inactive
same,outcome,Hek293T,inactive
same,outcome,JEG-3,inactive
same,Potency,OV90,inactive
same,outcome,PA-1,inactive
same,outcome,SKOV3,inactive
same,outcome,Tov-21-G,inactive
same,outcome,Tov112D,inactive
same,"activity, negative = cell killing",[1]; [7],-15.4%
same,"activity, negative = cell killing",[1]; [8],-14.4%
same,"activity, negative = cell killing",[1]; [10],-20%
same,"activity, negative = cell killing",[1]; [9],-15.4%
same,max response,[2],2.62%
C=CCOc1ccccc1OCC(O)CNC(C)C (stereo not given),outcome,C33A,inactive
same,outcome,CAOV3,inactive
same,outcome,CASKI,inactive
same,outcome,Es-2,inactive
same,outcome,HeLa,inactive
same,outcome,Hek293T,inactive
same,outcome,JEG-3,inactive
same,Potency,OV90,inactive
same,outcome,PA-1,inactive
same,outcome,SKOV3,inactive
same,outcome,Tov-21-G,inactive
same,outcome,Tov112D,inactive
same,"activity, negative = cell killing",[1]; [4],-4.31%
same,"activity, negative = cell killing",[1]; [5],1.37%
same,"activity, negative = cell killing",[1]; [6],-11.5%
same,outcome,astro,inactive
NCC1CCC(C(=O)Oc2ccc(CCC(=O)O)cc2)CC1 (stereo not given),outcome,C33A,inactive
same,outcome,CAOV3,inactive
same,outcome,CASKI,inactive
same,outcome,Es-2,inactive
same,outcome,HeLa,inactive
same,outcome,Hek293T,inactive
same,outcome,JEG-3,inactive
same,Potency,OV90,inactive
same,outcome,PA-1,inactive
same,outcome,SKOV3,inactive
same,outcome,Tov-21-G,inactive
same,outcome,Tov112D,inactive
same,"activity, negative = cell killing",[1]; [7],-0.713%
same,"activity, negative = cell killing",[1]; [8],-15%
same,"activity, negative = cell killing",[1]; [9],8.61%
same,outcome,astro,inactive
CCCCCCCCCCOc1cc2c(=O)c(C(=O)OCC)c[nH]c2cc1OCC,"activity change, negative = cytotoxicity",C33A,1.85% [at 6.55 µM]
same,"activity change, negative = cytotoxicity",CAOV3,22.4% [at 6.55 µM]
same,"activity change, negative = cytotoxicity",CASKI,19.5% [at 6.55 µM]
same,"activity change, negative = cytotoxicity",Es-2,-0.35% [at 6.55 µM]
same,"activity change, negative = cytotoxicity",HeLa,-1.47% [at 6.55 µM]
same,"activity change, negative = cytotoxicity",Hek293T,4.2% [at 6.55 µM]
same,"activity change, negative = cytotoxicity",JEG-3,6.94% [at 6.55 µM]
same,"activity change, negative = cytotoxicity",OV90,-2.35% [at 6.55 µM]
same,"activity change, negative = cytotoxicity",PA-1,-2.19% [at 6.55 µM]
same,"activity change, negative = cytotoxicity",SKOV3,0.739% [at 6.55 µM]
same,"activity change, negative = cytotoxicity",Tov-21-G,1.05% [at 6.55 µM]
same,"activity change, negative = cytotoxicity",Tov112D,-6.94% [at 6.55 µM]
same,"activity, negative = cell killing",[1]; [7],2.17%
same,"activity, negative = cell killing",[1]; [8],-20.1%
same,"activity, negative = cell killing",[1]; [9],-26.1%
same,outcome,astro,inactive
c1ccc2[nH]ccc2c1,outcome,C33A,inactive
same,outcome,CAOV3,inactive
same,outcome,CASKI,inactive
same,outcome,Es-2,inactive
same,outcome,HeLa,inactive
same,outcome,Hek293T,inactive
same,outcome,JEG-3,inactive
same,Potency,OV90,inactive
same,outcome,PA-1,inactive
same,outcome,SKOV3,inactive
same,outcome,Tov-21-G,inactive
same,outcome,Tov112D,inactive
same,"activity, negative = cell killing",[1]; [7],-8.88%
same,"activity, negative = cell killing",[1]; [10],-21.8%
same,"activity, negative = cell killing",[1]; [9],0.178%
same,outcome,astro,inactive
O=C(c1ccccc1)C(O)c1ccccc1 (stereo not given),outcome,C33A,inactive
same,outcome,CAOV3,inactive
same,outcome,CASKI,inactive
same,outcome,Es-2,inactive
same,outcome,HeLa,inactive
same,outcome,Hek293T,inactive
same,outcome,JEG-3,inactive
same,Potency,OV90,inactive
same,outcome,PA-1,inactive
same,outcome,SKOV3,inactive
same,outcome,Tov-21-G,inactive
same,outcome,Tov112D,inactive
same,"activity, negative = cell killing",[1]; [7],4.63%
same,"activity, negative = cell killing",[1]; [8],-16.7%
same,"activity, negative = cell killing",[1]; [10],-19%
same,"activity, negative = cell killing",[1]; [9],-3.13%
same,outcome,astro,inactive
same,max response,[2],4.81% and 0.908%
same,outcome,[3],inactive
CC(CN(C)C)C(C)(O)Cc1ccc(Cl)cc1 (stereo not given),outcome,C33A,inactive
same,outcome,CAOV3,inactive
same,outcome,CASKI,inactive
same,outcome,Es-2,inactive
same,outcome,HeLa,inactive
same,outcome,Hek293T,inactive
same,outcome,JEG-3,inactive
same,Potency,OV90,inactive
same,outcome,PA-1,inactive
same,outcome,SKOV3,inactive
same,outcome,Tov-21-G,inactive
same,outcome,Tov112D,inactive
same,"activity, negative = cell killing",[1]; [7],-15.1%
same,"activity, negative = cell killing",[1]; [9],-8.21%
same,Potency,[1]; tumour line A,20 µM (active)
same,outcome,astro,inactive
Cc1cc(C)nc(NS(=O)(=O)c2ccc(N)cc2)n1,outcome,C33A,inactive
same,outcome,CAOV3,inactive
same,outcome,CASKI,inactive
same,outcome,Es-2,inactive
same,outcome,HeLa,inactive
same,outcome,Hek293T,inactive
same,outcome,JEG-3,inactive
same,Potency,OV90,inactive
same,outcome,PA-1,inactive
same,outcome,SKOV3,inactive
same,outcome,Tov-21-G,inactive
same,outcome,Tov112D,inactive
same,"activity, negative = cell killing",[1]; [7],-8.37%
same,"activity, negative = cell killing",[1]; [10],-19.9%
same,"activity, negative = cell killing",[1]; [9],-16.8%
same,outcome,astro,inactive
same,max response,[2],4.51% and 0.319%
Nc1c2c(nc3c1CCC3)CCCC2,outcome,C33A,inactive
same,outcome,CAOV3,inactive
same,outcome,CASKI,inactive
same,outcome,Es-2,inactive
same,outcome,HeLa,inactive
same,outcome,Hek293T,inactive
same,outcome,JEG-3,inactive
same,Potency,OV90,inactive
same,outcome,PA-1,inactive
same,outcome,SKOV3,inactive
same,outcome,Tov-21-G,inactive
same,outcome,Tov112D,inactive
same,"activity, negative = cell killing",[1]; [7],-2.28%
same,"activity, negative = cell killing",[1]; [8],-13.4%
same,"activity, negative = cell killing",[1]; [9],-27.2%
same,outcome,astro,inactive
